Measured values from ChEMBL document CHEMBL4513149, “CO-ADD screening of MMV (CH) - MMV compounds” (2021).
Measured potencies and affinities stand elsewhere.

What was measured:
Klebsiella pneumoniae = settings: Concentration 20 uM; ASSAY_TEST Inhibition of Bacterial Growth; detection method Absorption (OD600); MEDIA CAMHB; plate type 384well; NBS; CORNING #3640; time 18 hr
Candida albicans = settings: 20 µM
Cryptococcus neoformans = settings: Concentration 20 uM; ASSAY_TEST Inhibition of Fungal Growth; detection method Resazurin; Absorption (OD600-OD570); plate type 384well; NBS; CORNING #3640

For COc1cccc(-c2cc3c(Nc4cccnc4)nccc3[nH]2)c1, the Inhibition (Klebsiella pneumoniae) was 4.5%, the Inhibition (Candida albicans) was 3.5% and the Inhibition (Cryptococcus neoformans) was -6.63%.

With CCNC(=O)C(C)Nc1nc(-c2cccnc2)nc2sc(C)c(C)c12 (centres undefined) the Inhibition (Klebsiella pneumoniae) was -9.71%, the Inhibition (Candida albicans) was 5.77% and the Inhibition (Cryptococcus neoformans) was -4.41%.

Cc1cc(OCC(=O)Nc2ccc(C(C)C)cc2)n(C)c(=O)c1C#N showed an Inhibition (Klebsiella pneumoniae) of -7.95%, an Inhibition (Candida albicans) of 4.91% and an Inhibition (Cryptococcus neoformans) of 4.44%.

N#Cc1nc(-c2ccccc2F)oc1NCCc1ccccc1 gave an Inhibition (Klebsiella pneumoniae) of 12.11%, an Inhibition (Candida albicans) of 6.96% and an Inhibition (Cryptococcus neoformans) of -3.78%.

In the case of CC(C)(C)c1cnc(NC(=O)c2ccccc2O)s1, the Inhibition (Klebsiella pneumoniae) is reported as 10.5%, the Inhibition (Candida albicans) is reported as 11.6% and the Inhibition (Cryptococcus neoformans) is reported as 5.21%.

Compound CN(C)c1cc(NC(=O)Nc2ccccc2)c2ccccc2n1 has an Inhibition (Klebsiella pneumoniae) of -9.89%, an Inhibition (Candida albicans) of 5.61% and an Inhibition (Cryptococcus neoformans) of -2.57%.

COc1ccc(-c2nn(C(C)C)c3ncnc(N)c23)cc1OC showed an Inhibition (Klebsiella pneumoniae) of 10.07%, an Inhibition (Candida albicans) of 2.58% and an Inhibition (Cryptococcus neoformans) of -0.18%.

CC(C)C(NC(=O)Cc1cccc2ccccc12)C(=O)Nc1cccc(C#N)c1 (centres undefined) gave an Inhibition (Klebsiella pneumoniae) of 13.86%, an Inhibition (Candida albicans) of 6.6% and an Inhibition (Cryptococcus neoformans) of -4.4%.

For CNc1snc(C)c1C(=O)NCCOc1ccc(OC)cc1, the Inhibition (Klebsiella pneumoniae) was 10.83%, the Inhibition (Candida albicans) was 3.15% and the Inhibition (Cryptococcus neoformans) was 1.78%.

With O=C(Nc1nnc(S)s1)c1cc(Br)ccc1Cl the Inhibition (Klebsiella pneumoniae) was 6.18%, the Inhibition (Candida albicans) was 4.73% and the Inhibition (Cryptococcus neoformans) was -3.6%.

Work on CCc1ccccc1-n1c(C)cn2c3c(=O)n(C(C(=O)OC)C(C)C)c(=O)n(C)c3nc12 (centres undefined) yielded an Inhibition (Klebsiella pneumoniae) of 8.42%, an Inhibition (Candida albicans) of 0.33% and an Inhibition (Cryptococcus neoformans) of -8.91%.

COc1ccc(C2(C(=O)Nc3ccc(Br)cc3)CCCC2)cc1 was tested, and the Inhibition (Klebsiella pneumoniae) was 17.05%, the Inhibition (Candida albicans) was 4.64% and the Inhibition (Cryptococcus neoformans) was -2.31%.

For c1ccc(Oc2ccc(-c3cc(CN4CCOCC4)[nH]n3)cc2)cc1, the Inhibition (Klebsiella pneumoniae) was 7.99%, the Inhibition (Candida albicans) was 4.1% and the Inhibition (Cryptococcus neoformans) was -6.41%.

FC(F)(F)c1nnc2ccc(Cl)nn12 was tested, and the Inhibition (Klebsiella pneumoniae) was 7.1%, the Inhibition (Candida albicans) was 2.55% and the Inhibition (Cryptococcus neoformans) was 2.75%.

Compound CCC(NC(=O)c1ccccc1NC(=O)c1ccc(C)cc1)C(=O)OC (centres undefined) has an Inhibition (Klebsiella pneumoniae) of 8.73%, an Inhibition (Candida albicans) of 4.2% and an Inhibition (Cryptococcus neoformans) of -3.77%.

Cc1ccc2cc(C3NC(=O)c4ccccc4N3)c(Cl)nc2c1 (centres undefined) was tested, and the Inhibition (Klebsiella pneumoniae) was 19.35%, the Inhibition (Candida albicans) was 3.16% and the Inhibition (Cryptococcus neoformans) was -7.26%.

O=C(Nc1ccnc(-c2cccnc2)n1)c1cc(C(F)(F)F)cc(C(F)(F)F)c1 was tested, and the Inhibition (Klebsiella pneumoniae) was 14.57%, the Inhibition (Candida albicans) was 1.91% and the Inhibition (Cryptococcus neoformans) was -5.46%.

Compound CC(Oc1ccccc1)C(=O)Nc1nc(-c2ccccn2)cs1 (centres undefined) has an Inhibition (Klebsiella pneumoniae) of -2.79%, an Inhibition (Candida albicans) of -0.26% and an Inhibition (Cryptococcus neoformans) of -5.96%.

With FC(F)(F)c1cccc(-c2nc3c(NCc4ccncc4)nccc3[nH]2)c1 the Inhibition (Klebsiella pneumoniae) was 6.33%, the Inhibition (Candida albicans) was 3.63% and the Inhibition (Cryptococcus neoformans) was 5.66%.

Work on O=C(Nc1nc(-c2ccccn2)cs1)c1cncn1-c1ccccc1 yielded an Inhibition (Klebsiella pneumoniae) of 11.31%, an Inhibition (Candida albicans) of 1.74% and an Inhibition (Cryptococcus neoformans) of -8.18%.

CCCc1ccc(S(=O)(=O)Nc2ccc(CN3CCN(CC4CC4)CC3)cc2)cc1 gave an Inhibition (Klebsiella pneumoniae) of 16.66%, an Inhibition (Candida albicans) of 4.6% and an Inhibition (Cryptococcus neoformans) of -0.39%.

CC(C)(C)OC(=O)N1CCN(c2nccc(-c3ccc(-c4ccc(Cl)cc4)s3)n2)CC1 showed an Inhibition (Klebsiella pneumoniae) of 5%, an Inhibition (Candida albicans) of 3.84% and an Inhibition (Cryptococcus neoformans) of -6.76%.

NS(=O)(=O)c1cccc(-c2ccc3ncc(N4CCOCC4)nc3c2)c1 was tested, and the Inhibition (Klebsiella pneumoniae) was 17.56%, the Inhibition (Candida albicans) was 4.12% and the Inhibition (Cryptococcus neoformans) was -9.08%.

CC1COC2(CCN(c3nc(=O)c4cc(C(F)(F)F)cc([N+](=O)[O-])c4s3)CC2)O1 (centres undefined) showed an Inhibition (Klebsiella pneumoniae) of 8.31%, an Inhibition (Candida albicans) of 2.39% and an Inhibition (Cryptococcus neoformans) of -12.38%.

Work on CNc1cc(C)nc(C2CN(C(=O)c3n[nH]c4ccccc34)CCO2)c1 (centres undefined) yielded an Inhibition (Klebsiella pneumoniae) of 20.78%, an Inhibition (Candida albicans) of 2.95% and an Inhibition (Cryptococcus neoformans) of -9.16%.

CCCCOC(=O)Nc1cc2nc(C3CCCCC3)[nH]c2cc1N1CCCC1 was tested, and the Inhibition (Klebsiella pneumoniae) was 3.91%, the Inhibition (Candida albicans) was 3.13% and the Inhibition (Cryptococcus neoformans) was -8.19%.

Compound CCOc1ccc(OCC(=O)Nc2cc(C)cc(C)c2)cc1 has an Inhibition (Klebsiella pneumoniae) of 6.85%, an Inhibition (Candida albicans) of 9.23% and an Inhibition (Cryptococcus neoformans) of -6.41%.

For COc1cc(OC)cc(C(=O)NCC2Cc3cc(Cl)cc(-c4ccncc4)c3O2)c1 (centres undefined), the Inhibition (Klebsiella pneumoniae) was 8.14%, the Inhibition (Candida albicans) was 4.34% and the Inhibition (Cryptococcus neoformans) was -5.78%.

Work on Cc1cc(Nc2ccc(C(F)(F)F)cc2)n2ccnc2n1 yielded an Inhibition (Klebsiella pneumoniae) of 6.21%, an Inhibition (Candida albicans) of 3.67% and an Inhibition (Cryptococcus neoformans) of 2.17%.

Compound O=C(Nc1nc(-c2ccccn2)cs1)C1CC1c1ccccc1F (centres undefined) has an Inhibition (Klebsiella pneumoniae) of 21.19%, an Inhibition (Candida albicans) of 5.33% and an Inhibition (Cryptococcus neoformans) of -9.59%.

Compound Cc1ccc2nc(Cl)c(CNCc3cccs3)cc2c1 has an Inhibition (Klebsiella pneumoniae) of 1.61%, an Inhibition (Candida albicans) of 2.37% and an Inhibition (Cryptococcus neoformans) of -15.9%.

Work on CCOc1ccccc1NC(C)C(=O)Nc1cc(C(F)(F)F)ccc1N1CCOCC1 (centres undefined) yielded an Inhibition (Klebsiella pneumoniae) of 14.66%, an Inhibition (Candida albicans) of 4.33% and an Inhibition (Cryptococcus neoformans) of -7.7%.

In the case of CCC(=O)Nc1ccccc1C(=O)Nc1ccccn1, the Inhibition (Klebsiella pneumoniae) is reported as 11.13%, the Inhibition (Candida albicans) is reported as 3.37% and the Inhibition (Cryptococcus neoformans) is reported as -4.64%.
